Bioassay records as filed in PubChem BioAssay.
The full list was thinned out, with hits kept by preference.
Dicer processing – inhibitors of Dicer pre-microRNA processing, primary screen, biochemical, cat-ELCCA, chemiluminescence. Endoribonuclease Dicer (Homo sapiens), Q9UPY3. cat-ELCCA pre-miR-21 Dicer processing; hits give high values. z-score at 25 µM. 47,000 tested, 6% active; in the data active means z-score above about 3, passing the limit was not always enough;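 further: higher signal means more uncleaved substrate so more Dicer inhibition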
A number is an active result; 0 = inactive.

SMILES	Dicer processing
CCOC(=O)c1c(NC(=O)CSc2nnc3c(n2)[nH]c2ccccc23)sc2c1CCCC2	0
O=C1CC(NC2CCN(c3ncccn3)CC2)C(=O)N1c1ccc(F)cc1 (stereo not drawn)	0
O=C(CSc1ncc(Sc2ncccn2)c(-c2ccc(Cl)cc2)n1)c1ccc(Cl)cc1	0
COc1ccc(C2/C(=C(\O)c3ccccc3)C(=O)C(=O)N2CCCN(C)C)c(OC)c1 (stereo not drawn)	0
COCCCn1c(SCC(=O)c2ccc(Cl)cc2)nnc1-c1ccc(C(C)(C)C)cc1	0
O=C(Nc1ccccc1)Oc1cccc(N2CCOCC2)c1	3.3
N#Cc1cccnc1N1CCN(C(=O)Nc2ccc(OC(F)(F)F)cc2)CC1	3.1
COC(=O)Cn1nnc2sc3c(c2c1=O)CCCC3	0
Cc1ccc(S(=O)(=O)N(C)Cc2nc(-c3ccc(Cl)cc3)no2)cc1	0
CSc1sc([N+](=O)[O-])c2c1C(=O)CC(C)(C)C2	0
Cc1ccc(C(=O)Nc2nc3c(s2)C(=O)CC(C)(C)C3)cc1C	0
COCCCN1C(=O)C(O)=C(C(=O)c2cc3ccccc3o2)C1c1ccc(O)c(OC)c1 (stereo not drawn)	0
O=C(CC1(O)C(=O)Nc2ccccc21)c1ccc(C2CCCCC2)cc1 (stereo not drawn)	4.2
Brc1cccc(CSc2nc3ncccc3[nH]2)c1	0
CCOC(=O)C(NC(=O)c1cccc(Cl)c1)(Nc1ccc(C(F)(F)F)cc1)C(F)(F)F (stereo not drawn)	0
CC1=C(C(=O)OCCc2ccccc2)C(c2ccc3c(c2)OCO3)C2=C(CCCC2=O)N1 (stereo not drawn)	0
Cc1cccc(C)c1OCCCc1c(C)n[nH]c1C	0
O=C1CC(c2cccc(Cl)c2)Cc2nc(N3CCc4ccccc43)ncc21 (stereo not drawn)	0
Nc1c(C(=O)c2ccc(Oc3ccccc3)cc2)oc2ccccc12	3.77
CN(C)/C=C/C=C1\N=C(c2ccccc2)OC1=O	0
Cc1ccc(Cl)cc1NCN1C(=O)CNC1=S	0
COc1cccc(CNCc2ccc3c(c2)OCO3)c1OC	0
COc1ccc(NS(=O)(=O)c2ccc(NS(=O)(=O)c3ccc(C)cc3)cc2)nn1	0
COc1ccc(OCc2nnc3n2N=C(c2ccc(C)cc2)CS3)cc1	0
CCOc1ccc(Nc2oc(COc3cccc(Cl)c3)nc2C#N)cc1	0
SMILES	Dicer processing
CN(C)/C=C1\N=C(c2cccnc2Sc2ccc(Cl)cc2)OC1=O	0
CC1(C)SC(C(=O)O)N[C@H]1C(=O)O (stereo partly drawn)	3.1
c1ccc2c(c1)nc1n2CN(Cc2ccc3c(c2)OCO3)CN1	3.5
CC(=O)Nc1ccc(S(=O)(=O)Nc2cc(S(=O)(=O)N(C)C)ccc2C)cc1Cl	0
Cn1c(=O)c2cn(-c3ccc(O)cc3)cc2n(C)c1=O	0
Clc1ccc(-c2nc3ccccc3[nH]2)cc1	0
Cc1ccc(-c2csc3nc(-c4cccs4)oc(=O)c23)cc1	5.44
C[n+]1c2ccccc2nc2ccc(NCCc3cnc[nH]3)cc21	0
Cc1ccc(S(=O)(=O)N/N=C/C(=O)O)cc1	0
CCCc1nnc(N2C(=O)c3oc4ccc(F)cc4c(=O)c3C2c2ccc(OC)c(OC)c2)s1 (stereo not drawn)	0
O=c1oc(-c2ccccc2Br)nc2ccccc12	4.59
Cc1ccc(C2C(C(=O)c3cccs3)=C(O)C(=O)N2CCCn2ccnc2)cc1 (stereo not drawn)	3.3
O=c1oc(-c2ccccc2)nc2sc3c(c12)CCCCC3	3.07
Cc1ccc(-n2c(=O)[nH]c3c(oc4nc(-c5ccccc5)cc(-c5ccccc5)c43)c2=O)cc1	0
O=C(Nc1sc2c(c1C(=O)Nc1ccccc1)CCCC2)c1ccco1	3.2
COc1cccc(/C=N/n2nnc3sc(-c4ccccc4)cc3c2=O)c1	0
CC(C)(C(=O)Oc1ccc(Cl)cc1)S(=O)(=O)c1ccc(C(F)(F)F)cn1	0
c1ccc2[nH]c(CN3CCCCC3)nc2c1	0
Cn1c(=O)n(CC(=O)O)c(=O)c2c1nc1n2CCN1c1ccc(Cl)cc1	3.4
N#Cc1c(SCC(=O)c2ccc(Br)cc2)nsc1SCC(=O)c1ccc(Br)cc1	0
O=C1CC(C(=O)Nc2ccc(F)c(Cl)c2)N=C(N2CCOCC2)N1 (stereo not drawn)	0
CN(NC(=O)CSCC(=O)O)c1cc(C(F)(F)F)ccn1	0
COc1cc(C(c2c[nH]c3ccccc23)c2c[nH]c3ccccc23)ccc1OCC(=O)O	0
O=C1CC(NCCc2c[nH]c3ccccc23)C(=O)N1c1ccccc1 (stereo not drawn)	0
O=C1c2ccccc2NC(c2ccc(O)cc2)N1c1cccc2ccccc12 (stereo not drawn)	0
SMILES	Dicer processing
C#Cc1cccc(N=C(N)N=C(N)N)c1	0
O=C(CCSc1nc(-c2ccc3c(c2)OCO3)cc(C(F)(F)F)n1)N1CCCCC1	0
O=C1CC(c2ccc(Cl)cc2)CC2=C1C(c1cccnc1)n1c(nc3ccccc31)N2 (stereo not drawn)	0
O=C(O)CCC(=O)NCCNc1ncnc2scc(-c3ccccc3)c12	0
CC(C)(C)SC(=S)SCC(=O)c1ccc(Cl)cc1	0
Cc1ccc(Nc2ncnc3ccccc23)c(C)c1	0
CC(C)NC(=S)Nc1cccc2ccccc12	6.1
O=C(O)/C=C/C(=O)Nc1cccc(NC(=O)/C=C/C(=O)O)c1	0
CCSc1sc(C(=O)O)c(-c2cccs2)c1C#N	0
Cc1cccn2cc(-c3ccc(F)cc3)nc12	0
CCCOC(=O)Cn1nnc2sc3c(c2c1=O)CCCC3	0
FC(F)(F)c1cc(-c2nc(=S)[nH][nH]2)cc(C(F)(F)F)c1	0
Cc1ccc(C(=O)CC2(O)C(=O)N(CCc3ccccc3)c3ccc(Cl)cc32)o1 (stereo not drawn)	5.15
Cc1ccc(C(=O)c2oc3ccccc3c2N)cc1	0
NC(=S)Nc1ccc(F)c(Cl)c1	0
COc1ccc2c(c1)CCC1C2=Nc2ccccc2SC1c1ccc(C(F)(F)F)cc1 (stereo not drawn)	0
O=C(Nc1nc(-c2ccc(F)c(F)c2)cs1)Nc1ccc(Cl)cc1Cl	0
O=C1c2ccccc2C(=Cc2ccc(C(F)(F)F)cc2)c2ccccc21	0
CCn1c(/C=C/c2ccc3c(c2)OCO3)nc2ccccc2c1=O	5.12
COc1ccc(CN2CCN(Cc3cc(Br)ccc3OC)CC2)cc1	0
CC1(C)CC(=O)C2=C(C1)Nc1ncnn1C2c1ccccc1 (stereo not drawn)	0
CCC(=O)Nc1sc2c(c1C(=O)Nc1ccc(Cl)cc1)CCC2	0
COc1ccc(C2=Nc3cccc4cccc(c34)N2)cc1	0
COC(=O)c1sc(N2C(=O)C(O)=C(C(=O)c3cccs3)C2c2ccc(Cl)cc2)nc1C (stereo not drawn)	3.8
Cc1nc(C(F)(F)F)ccc1NC(=O)C(F)(F)Sc1ccccc1	0
CCOC(=O)c1ccc(N)cc1	0
O=C(c1cnc2cc(-c3ccccc3)nn2c1)c1cc(Br)ccc1O	3.26
O=C(CC1(O)C(=O)N(CCCc2ccccc2)c2ccccc21)c1ccccc1 (stereo not drawn)	0
Nc1ncnc2c1nc(Sc1ccc(Cl)cc1)n2C1OC2COP(=O)(O)O[C@@H]2[C@@H]1O (stereo partly drawn)	0
O=C1c2c(O)cccc2Cc2cccc(O)c21	0
